Experimental data: PubChem BioAssay (NCATS)
Where “and” joins values, the source holds several entries; their conditions need not be identical. Identical values can stand only once. Records with an inconclusive call do not appear. The source holds several records for some structures; these can differ, active in one and inactive in another. Calls of active or inactive are those of the source. The call rests on the fitted dose curve; in most records, active means well fitted inhibition curve with a large enough effect; inconclusive means small, poorly fitted or top-dose-only effect; inactive means flat fitted curve, though single readings scatter.

These molecules were tested against Phospholipid hydroperoxide glutathione peroxidase GPX4 (Homo sapiens) (UniProt P36969) (assay: Primary qHTS Assay for Inhibitors of Recombinant Selenoprotein Glutathione Peroxidase 4 (GPX4) (AID 1845192; further: nearly all actives have a fitted effect of over 65% in size)). Details: recombinant GPX4, GR-coupled NADPH fluorescence, 15 min; series mostly up to 50 µM; activity change, negative = inhibition: at the top concentration.
Excerpt: Assay Provider: Elias S.J. Arner MD PhD.
Department of Medical Biochemistry and Biophysics
Karolinska Institutet, Solna, Stockholm, Sweden
Selenoprotein glutathione peroxidases (GPX), like the ubiquitously expressed GPX1 and the ferroptosis modulator GPX4, enact their antioxidant activities by reducing hydroperoxides using glutathione. […] GPX1 and GPX4 inhibitors have thus shown promise as anti-cancer agents. Existing inhibitors are often promiscuous, or modulate GPX activity only indirectly, so novel direct inhibitors identified through screening against GPX1 and GPX4 could be valuable. Here, we developed optimized glutathione reductase (GR)-coupled GPX assays for the biochemical high-throughput screen (HTS) of almost 12,000 compounds with known mechanisms of action. Initial hits were triaged using a GR counter-screen, assessed for isoform specificity using a separate GPX2 assay, and were assessed for general selenocysteine-targeting activity using a thioredoxin reductase (TXNRD1) assay. With this suite of assays, we identified novel GPX1/GPX2- and GPX4-specific inhibitors and can here present a validated pipeline for future discovery research for selenoprotein-targeting agents.
SEQUENCE No. (e.g., 1, 2, 3, etc.); […] (e.g., Cells, Incubation, Reagent, etc.); VALUE; DESCRIPTION.
1; Reagent 1; 3 uL; 333.33 nM GPx4 enzyme or no enzyme control in 1536-well, black, solid Greiner assay plate.
2; Compound; 25 nL; Kalypsis pin tool (Wako USA) equipped with a 1536-well pin head.
3; Incubation; 30 min; room temperature.
4; Reagent 2; 1 uL; 500 nM GR, 5 mM GSH, 2.5 mM NADPH solution
5; Reagent 3; 1 uL; 2.5 mM CHP in 50% EtOH.
6; Detection; Fluorescence; ViewLux microplate reader, excitation 340 nm and emission 450 nm.
7; Incubation; 15 min; room temperature.
8; Detection; Fluorescence; ViewLux microplate reader, excitation 340 nm and emission 450 nm.
NOTES (numbers refer to Sequence numbers above)
1. 3 µL of 333.33 nM GPX4 and 0.016% BSA in assay buffer (50 mM Tris-HCl, 2 mM EDTA (pH 7.5), 150 mM NaCl) was added to columns 3-48 of 1536-well plates using a BioRAPTR Flying Reagent Dispenser (Let's Go Robotics (LGR), Carlsbad, CA). A no-enzyme control (0.01% BSA in TES assay buffer) was added to columns 1-2.
2. 25 nL, library and DMSO controls were added to each well with a pin tool (Kalypsys).
3. The assay plates were incubated for 30 minutes at room temperature.
4. 1 µL of master mix (500 nM glutathione reductase (GR), 5 mM reduced glutathione (GSH), 2.5 mM NADPH in assay buffer) was added.
5. 1 µL of cumene hydroperoxide (CHP) ([2.5 mM] in 50% EtOH) was then added within 5 minutes to initiate the reaction. Final concentrations were: 200 nM GPX4, 1 mM GSH, 0.5 mM CHP, 0.5 mM NADPH, 100 nM GR, 0.01% BSA.
6. Initial fluorescence readout (t=0) at 340/450 nm was measured using a ViewLux multimodal detector (PerkinElmer, Waltham, MA).
8. Endpoint fluorescence readout (t=15) at 340/450 nm was measured 15 min after room temperature incubation.
Potency means the concentration at half of the fitted maximal effect.

Sequence of Phospholipid hydroperoxide glutathione peroxidase GPX4 (Homo sapiens) (P36969 whole entry, looked up): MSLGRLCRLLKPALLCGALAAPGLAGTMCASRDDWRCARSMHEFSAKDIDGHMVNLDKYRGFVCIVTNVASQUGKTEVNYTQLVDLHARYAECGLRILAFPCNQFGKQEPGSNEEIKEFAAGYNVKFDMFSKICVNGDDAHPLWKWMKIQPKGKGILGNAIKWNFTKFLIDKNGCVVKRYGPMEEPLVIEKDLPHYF

**Q.** `O=C(c1cc(O)c(O)c([N+](=O)[O-])c1)c1ccccc1F` was tested. Which “activity change, negative = inhibition” value did it give?
**A.** The value was -12% (inactive).

**Q.** How did the “activity change, negative = inhibition” value turn out when `COc1ccccc1CN[C@@H]1CCCN[C@@H]1c1ccccc1` was run?
**A.** Its value is -14% (inactive).

**Q.** Which “outcome” value does the source give for `CNC(=O)[C@H]1O[C@@H](n2cnc3c(NCc4ccc(N)cc4)ncnc32)[C@H](O)[C@@H]1O` here?
**A.** Its value is “inactive”.

**Q.** How did the “activity change, negative = inhibition” value turn out when `Cc1onc(-c2c(F)cccc2Cl)c1C(=O)N[C@@H]1C(=O)N2[C@@H]1SC(C)(C)[C@@H]2C(=O)O` was run?
**A.** The value was -13.5% (inactive).

**Q.** With `CN1[C@@H]2CC[C@H]1CC(OC(=O)C(CO)c1ccccc1)C2` (stereo not given in full) as the molecule, how does the “activity change, negative = inhibition” value read?
**A.** Its value is -1.17% (inactive).

**Q.** `COc1ccc(Br)cc1S(=O)(=O)NC(=O)/C=C/c1ccccc1Cc1ccc2ccccc2c1` was tested. Which “activity change, negative = inhibition” value did it give?
**A.** The value was 0.234% (inactive).

**Q.** For `CC1(C)CCC=[N+]1[O-]`, which “activity change, negative = inhibition” value is on record?
**A.** Its value is -2.7% (inactive).

**Q.** For `O=C(NOCC1CC1)c1cc(Br)c(F)c(F)c1Nc1ccc(I)cc1Cl`, which “activity change, negative = inhibition” value is on record?
**A.** The value was -2.86% (inactive).

**Q.** `CN1[C@@H](CC(=O)c2ccccc2)CCC[C@H]1C[C@H](O)c1ccccc1` was tested. Which “activity change, negative = inhibition” value did it give?
**A.** The value was 0.0894% (inactive).

**Q.** Which “activity change, negative = inhibition” value does the source give for `NC(CCCP(=O)(O)O)C(=O)O` (stereo not given) here?
**A.** Its value is -10.4% (inactive).

**Q.** `COc1ccc(-c2cc(=O)c3c(O)c(OC)c(OC)cc3o2)cc1O` was tested. Which “activity change, negative = inhibition” value did it give?
**A.** The value was 0.11% (inactive).

**Q.** With `CN[C@H](CC(C)C)C(=O)N[C@H]1C(=O)N[C@@H](CC(N)=O)C(=O)N[C@H]2C(=O)N[C@H]3C(=O)N[C@H](C(=O)N[C@H](C(=O)O)c4cc(O)cc(O)c4-c4cc3ccc4O)[C@H](O)c3ccc(c(Cl)c3)Oc3cc2cc(c3O[C@@H]2O[C@H](CO)[C@@H](O)[C@H](O)[C@H]2O[C@H]2C[C@](C)(N)[C@H](O)[C@H](C)O2)Oc2ccc(cc2Cl)[C@H]1O` as the molecule, how does the Potency read?
**A.** The Potency was “inactive”.

**Q.** Which “activity change, negative = inhibition” value does the source give for `OC[C@H]1O[C@@H](n2cnc3c(NC4CCCCC4)ncnc32)[C@H](O)[C@@H]1O` here?
**A.** The value was -3.8% (inactive).

**Q.** Which “outcome” value does the source give for `Cc1c(Nc2ncccc2C(=O)O)cccc1C(F)(F)F` here?
**A.** Its value is “inactive”.

**Q.** For `C#C[C@]1(O)CC[C@H]2[C@@H]3CCc4cc(O)ccc4[C@H]3CC[C@@]21C`, which Potency is on record?
**A.** Its Potency is “inactive”.

**Q.** Which Potency does the source give for `CC1(C)[C@@H](O)CC[C@]2(C)[C@H]3C(=O)C=C4[C@@H]5C[C@@](C)(C(=O)O)CC[C@]5(C)CC[C@@]4(C)[C@]3(C)CC[C@@H]12` here?
**A.** The Potency was “inactive and 8.91 µM (active)”.

**Q.** Which “activity change, negative = inhibition” value does the source give for `O=C(O)c1cc(O)c(O)c(O)c1` here?
**A.** Its value is -7.48% (inactive).

**Q.** For `OCC1O[C@H]([S-])[C@H](O)[C@@H](O)[C@@H]1O.[Au+]` (stereo not given in full), which “activity change, negative = inhibition” value is on record?
**A.** Its value is 4.98% (inactive).

**Q.** Which “outcome” value does the source give for `O=C(CCSCc1ccco1)NNC(=O)N1Cc2ccccc2Oc2ccc(Cl)cc21` here?
**A.** The value was “inactive”.

**Q.** `CN(C)c1nc(N)c(C(=O)N=C(N)N)nc1Cl` was tested. Which “activity change, negative = inhibition” value did it give?
**A.** Its value is -19.5% (inactive).

**Q.** Which “outcome” value does the source give for `CN=c1nc(-c2ccccc2)n(-c2ccccc2)s1` here?
**A.** The value was “inactive”.

**Q.** `O=C1NC(=O)/C(=C/c2ccc(-c3ccc(F)cc3O)o2)S1` was tested. Which “outcome” value did it give?
**A.** Its value is “inactive”.

**Q.** For `COc1cccc(OC)c1OCCNCC1COc2ccccc2O1` (stereo not given), which “activity change, negative = inhibition” value is on record?
**A.** Its value is -16.3% (inactive).

**Q.** `CC1OC1P(=O)(O)O` (stereo not given) was tested. Which “outcome” value did it give?
**A.** The value was “inactive”.

**Q.** Which “activity change, negative = inhibition” value does the source give for `CC(=O)/C=C1\C(=O)N(C)c2ccccc21` here?
**A.** Its value is 0.0252% (inactive).

**Q.** How did the “outcome” value turn out when `S=c1[nH]c(-c2ccccc2)cn1-c1ccccc1` was run?
**A.** Its value is “inactive”.

**Q.** With `COc1cc2c(CCNC(C)=O)c[nH]c2cc1Cl` as the molecule, how does the “activity change, negative = inhibition” value read?
**A.** The value was -15.6% (inactive).

**Q.** For `CC(N)C(=O)OC(C)(C)Cc1ccc(Cl)cc1` (stereo not given), which “outcome” value is on record?
**A.** Its value is “inactive”.

**Q.** Which “activity change, negative = inhibition” value does the source give for `COc1ccc(C(=O)/C(Cc2cc(OC)c(OC)c(OC)c2)=C(\C(=O)O)c2ccc3c(c2)OCO3)cc1` here?
**A.** Its value is -11.1% (inactive).

**Q.** How did the “activity change, negative = inhibition” value turn out when `O=C(O)/C=C\C(=O)O` was run?
**A.** The value was 3.73% (inactive).

**Q.** With `Nc1nc2ccc(Cl)cc2n2c(-c3ccccc3)nnc12` as the molecule, how does the “activity change, negative = inhibition” value read?
**A.** Its value is -4.77% (inactive).

**Q.** Which “outcome” value does the source give for `O=C1CN(/N=C/c2ccc([N+](=O)[O-])o2)C(=O)N1` here?
**A.** The value was “inactive”.

**Q.** With `Cn1c(=O)c(-c2c(Cl)cccc2Cl)cc2cnc(Nc3ccc(N4CCOCC4)cc3)nc21` as the molecule, how does the “activity change, negative = inhibition” value read?
**A.** Its value is -19.8% (inactive).

**Q.** Which “activity change, negative = inhibition” value does the source give for `CC1(C)[C@@H](O[C@H]2O[C@H](C(=O)O)[C@@H](O)[C@H](O)[C@H]2O[C@@H]2O[C@H](C(=O)O)[C@@H](O)[C@H](O)[C@H]2O)CC[C@]2(C)[C@H]3C(=O)C=C4[C@@H]5C[C@@](C)(C(=O)O)CC[C@]5(C)CC[C@@]4(C)[C@]3(C)CC[C@@H]12` here?
**A.** The value was -1.41% [at 27.8 µM] (inactive).

**Q.** With `NC(=O)C(c1ccccc1)(c1ccccc1)[C@@H]1CCN(CCc2ccc3c(c2)CCO3)C1` as the molecule, how does the “outcome” value read?
**A.** Its value is “inactive”.

**Q.** Which Potency does the source give for `N=c1ccn2c(n1)O[C@H]1[C@H](O)[C@@H](CO)O[C@H]12` here?
**A.** Its Potency is “inactive”.

**Q.** How did the “activity change, negative = inhibition” value turn out when `CC[C@@H](C)[C@H]1O[C@]2(CC[C@@H]1C)C[C@@H]1C[C@@H](C/C=C(\C)[C@@H](O[C@H]3C[C@H](OC)[C@@H](O[C@H]4C[C@H](OC)[C@@H](O)[C@H](C)O4)[C@H](C)O3)[C@@H](C)/C=C/C=C3\CO[C@@H]4[C@H](O)C(C)=C[C@@H](C(=O)O1)[C@]34O)O2` was run?
**A.** The value was -29.8% (inactive).

**Q.** With `O=C1NCc2c1c1c3ccccc3[nH]c1c1[nH]c3ccccc3c21` as the molecule, how does the “activity change, negative = inhibition” value read?
**A.** Its value is -2.92% (inactive).

**Q.** Which Potency does the source give for `Cc1ccc2c(n1)Oc1ccc(C(C)C(=O)OCC(=O)N(C)C)cc1C2` (stereo not given) here?
**A.** Its Potency is “inactive”.

**Q.** How did the “activity change, negative = inhibition” value turn out when `O=C(O)CC1CCCc2ccccc2C1O` (stereo not given) was run?
**A.** Its value is -0.377% (inactive).
